The panel holds about 83,000 compounds, 20% with a hit somewhere; the sample as a whole holds those more often.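 Plates (96-well) were seeded with cells, treated with compound at one concentration, and incubated for 48 hours before percent growth was determined.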 Active and inactive are the calls of the source. How the source made its calls: active means growth percent below 10; inactive means the rest.
Test system: SR leukemia
Assay: NCI-60 one-dose screen, 48 h (100 = growth as untreated, 0 = no growth, -100 = all killed)
Conditions: 10 µM

Compound	growth
COc1ccc2[nH]c(=O)c(CSc3ccc(Nc4nccc(-c5ccc(Cl)cc5)n4)cc3)cc2c1	90.9% (inactive)
CCOC(=O)C1=C(N)N(c2ccccc2)C2=C(C(=O)CC(C)(C)C2)C1c1ccccc1OC (stereo not drawn)	95% (inactive)
COc1cccc2nc(Nc3cccc(NC(=O)c4ccc(CN5CCCN(C)CC5)c(C(F)(F)F)c4)c3)ccc12	-27.1% (active)
COc1cc(C2CC(c3ccc(C)cc3)=Nc3c(N)nc(N)nc3N2)ccc1Oc1nc(Nc2ccc(F)cc2)nc(N(C)C)n1 (stereo not drawn)	0.613% (active)
CC(=O)Nc1ccc(-c2cn(-c3cccc(C(=O)Nc4ccc(Cl)c(C(F)(F)F)c4)c3)nn2)cn1	16.1% (inactive)
Cc1cc(C(F)(F)F)ccc1C(=O)Nc1sc2c(c1C#N)CCC(=O)C2	-9.8% (active)
COc1ccc(OC)c(/C=N/NC(=O)c2ccc3nc(-c4ccc(Cl)cc4)[nH]c3c2)c1	68.6% (inactive)
CC1=N/C(=C\c2ccc(N(C)C)cc2)C(=O)N1CCc1ccc(S(N)(=O)=O)cc1	86.4% (inactive)
Cc1ccc(-c2cc(C(=O)N=Nc3c(O)[nH]c4ccc(Br)cc34)c3ccccc3n2)cc1	10.4% (inactive)
COc1ccccc1C(=O)NNC(=O)CSc1nc2c(c(=O)[nH]1)CCCC2	96.4% (inactive)
C=C1CCC2C3(C)COC(c4cccc(F)c4)OC3CCC2(C)C1CC(O)C1=CCOC1=O (stereo not drawn)	40.4% (inactive)
C=C1CCC2C3(C)COC(c4c(F)cccc4F)OC3CCC2(C)C1C/C=C1/C(=O)OCC1O (stereo not drawn)	14.8% (inactive)
Nc1nnc(-c2c[nH]c3ccc(F)cc23)c(-c2c[nH]c3ncccc23)n1	20.6% (inactive)

— PubChem BioAssay (NCI)
